Assay results from PubChem BioAssay (NCATS).
Values joined by “and” are separate entries in the source; they are usually repeats but may differ in a detail not shown here. Equal values may be shown once. Results filed as inconclusive are left out. Entries that show only a call come without a potency. Active and inactive are the calls of the source. The call rests on the fitted dose curve; in most records, active means well fitted curve in the direction sought with a large enough effect; inconclusive means small, poorly fitted or top-dose-only effect, or another doubt; inactive means no such curve, though single readings can be large; an effect the other way counts as inactive or inconclusive.

How the values were obtained:
[1] = Primary qHTS for inhibitors of nuclear receptor binding SET domain protein 2 (NSD2) in an isogenic RCH-ACV NSD2 p.E1099K mutant (9B) (AID 1645876)
[2] = Primary qHTS for inhibitors of nuclear receptor binding SET domain protein 2 (NSD2) in an RCH-ACV wild type WT cells (2C) (AID 1645877)
Further: nearly all actives have a fitted effect of over 70% in size.
Potency means the concentration at half of the fitted maximal effect.

Structure (SMILES)	Potency [1]	Potency [2]	outcome [1]	outcome [2]
CCOc1cc2ncc(C#N)c(Nc3ccc(OCc4ccccn4)c(Cl)c3)c2cc1NC(=O)/C=C/CN(C)C	282 nM (active) and 1.32 µM (active)	282 nM (active) and 833 nM (active)		
CC(=O)N(O)CCCCCN1C(=O)CCC1=O	inactive	inactive		
CC1(CCC(=O)O)C(=O)C=CC23CC4CC(OC4(C)C2O)C13 (stereo unspecified)	inactive	inactive		
C=C1C[C@@]23CC[C@@H]4[C@](C)(C(=O)O)CCC[C@@]4(C)C2=CC[C@H]1C3	inactive	inactive		
CC(C)(O)C1CCC2(C)C3C(O)C4C(C13)C42CO (stereo unspecified)	inactive	inactive		
COc1cc(CCc2ccccc2)c(C(=O)O)c2c1CC(C(C)(C)O)O2 (stereo unspecified)	inactive	inactive		
CC(C)C1=CC2=CCC3[C@](C)(CCC[C@@]3(C)C(=O)O)C2CC1=O (stereo partly specified)	inactive	inactive		
C=C1C2(CCC(=O)OC2(C)C)CC(OC(=O)/C(C)=C/C)C2(C)C13OC14C(=O)OC(C)(C(=O)C12C(=O)OC4C)C3OC(C)=O (stereo unspecified)	inactive	inactive		
COc1cc(/C=C/C(=O)OC(C)(C)C(OC2OC(CO)C(O)C(O)C2O)C(=O)OCc2ccc(OC3OC(CO)C(O)C(O)C3O)cc2)ccc1O (stereo unspecified)	inactive	inactive		
COc1cc2c(cc1O)C1(Cc3ccc4c(c3C1=O)OCO4)N(C)CC2 (stereo unspecified)	inactive	inactive		
CC1=CC(=O)C[C@H]2[C@@H]1CC[C@@H](C)[C@]21CO[C@H](c2ccoc2)C1=O	inactive	inactive		
CC1(CO)CC2C(O)C(=O)C3(CO)CC3(C)C2C1 (stereo unspecified)	inactive	inactive		
CO[C@H]1C=C2C(CC[C@H](O[C@@H]3O[C@H](CO)[C@@H](O)[C@@H](O)[C@H]3O)C2(C)C)[C@]2(C)CC[C@]3(C)C([C@H](C)C(O)C(C=C(C)C)O[C@@H]4O[C@H](CO)[C@@H](O)[C@@H](O)[C@H]4O)CC[C@@]3(C)C12 (stereo partly specified)			inactive [at 9.23 µM]	inactive [at 9.23 µM]
